These results are taken from PubChem BioAssay (NCATS).

Where “and” joins values, the source holds several entries; their conditions need not be identical. Equal entries are not always repeated. Records with an inconclusive call do not appear. Some structures have more than one record in an assay (separate samples or runs), and their calls can disagree. Calls of active or inactive are those of the source. Unless noted, calls come from the whole dose curve; as a rule, active = well fitted curve in either direction with a large enough effect (not every such curve was filed as active); inconclusive = small, poorly fitted or top-dose-only effect, or another doubt; inactive = flat fitted curve, though single readings scatter.

The target in assay [1] is Lysosomal acid glucosylceramidase (Homo sapiens) (UniProt P04062). Kind of assay: Glucocerebrosidase-p2 (AID 348; in the data active = potency below about 10 µM; note: potency is the fitted concentration of half-maximal effect). To be noted: purified GBA, blue fluorogenic substrate, 40 min. The essentials:
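Compounds titrated from 0.6 nM upwards against 0.2 nM enzyme in pH 5.9 citric acid/KH2PO4, taurocholate, tween-20; blue fluorogenic substrate 80 uM, 40 min room temperature, stopped and read Ex 365/Em 440 for AC50.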

Assay [2] concerns the target Cytochrome P450 1A2 (Homo sapiens) (UniProt P05177). Nature of the assay: p450-cyp1a2 (AID 410; calls by dose curve; note: potency is the fitted concentration of half-maximal effect;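 for activity change, negative = inhibition: -100% = full effect of reference inhibitor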). The note with it: recombinant CYP1A2, luciferin-ME demethylation, luminescence; series mostly up to 57 µM. The essentials:
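20nM CYP1A2 with 100uM Luciferin-ME (at Km) in 100mM KPO4; compound preincubated 10 min, NADPH regeneration added, 60 min at room temperature. Luciferin quantified by luminescence after detection reagent; normalized to 57 uM furafylline.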

Assay [3] can be described thus: NFAT Signaling Pathway (AID 444).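 Note: carbachol stimulus at about its EC50 of 1 µM final; % is set by controls: 0 for no effect and ±100 for the full control effect.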 To be noted: Jurkat NFAT-bla M1, carbachol, beta-lactamase ratio, 5 h. Summed up:
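Read-out: CCF4 FRET ratio (460 nm/530 nm) after 1 h RT dye loading, used for %activity and AC50 from titration series. Cells: Jurkat NFAT-β-lactamase/M1 line, treated with compound plus 1 uM carbachol for 5 h, 37 °C.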

Assay [4] is described as follows: Stat Signaling Pathway (AID 446).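 Note: ME-180 cervical cancer cells given 40 pM IL-6 alongside compound; SIE-controlled beta-lactamase reporter measured as 460/530 nm FRET emission ratio; % is set by controls: 0 for no effect and ±100 for the full control effect.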 The note with it: ME-180 SIE beta-lactamase reporter, IL-6 stimulated, 5 h; series mostly up to 17.2 µM. Summed up:
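IL-6/STAT signaling read in ME-180 cells via an SIE beta-lactamase reporter. Stimulus was 40 pM IL-6 (its AC50) for 5 hrs, so both activation and inhibition register.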

Assay [5] is described as follows: AP1 Signaling Pathway (AID 357).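 Note: ME-180 reporter cells stimulated with EGF at its EC50 level; % is set by controls: 0 for no effect and ±100 for the full control effect.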 To be noted: ME-180 (cervical carcinoma) AP-1-bla reporter, EGF-induced, beta-lactamase ratio, 5 h; series mostly up to 17.2 µM. Summed up: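 Titration-series screen for positive or negative modulators of EC50 EGF-induced signaling in ME-180 cells carrying an AP-1-driven beta-lactamase reporter. After 5 hours at 37 degrees Celsius, CCF4 460nm/530nm emission ratio gave %Activity; AC50 values derived.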

A short description of assay [6]: Cell Viability - BJ (AID 421; calls by dose curve;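 note: potency is the fitted concentration of half-maximal effect; cells exposed to compound for 40 hours at 37 °C before readout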). To be noted: BJ fibroblast viability, qHTS. The essentials:
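Quantitative HTS: ATP depletion in BJ cells after 40 hr compound exposure in complete culture medium, detected with CellTiter-Glo; AC50 from standard Hill fits.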

Assay [7] is described as follows: Cell Viability - Jurkat (AID 426;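 active = dose-dependent loss of cell ATP signal giving a full or clear fitted curve, ranked by lower potency value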; note: potency is the fitted concentration of half-maximal effect). To be noted: qHTS. Summed up:
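Jurkat (Clone E6-1) cells, 5000/well in complete medium, exposed to compounds for 40 hr at 37C; intracellular ATP measured by CellTiter-Glo luminescence after 20 min at room temperature. AC50 from Hill fits.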
In general terms: Quantitative high-throughput screening tests each substance at several concentrations.

A short description of assay [8]: Cell Viability - Hek293 (AID 427;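 active = compounds whose dose-response curve shows a full or clear partial loss of cell viability, called from curve shape rather than a numeric limit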;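 note: potency is the fitted concentration of half-maximal effect; cells exposed to compound for 40 hours at 37 °C before reading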). To be noted: qHTS. Summed up: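 AC50 values derive from Hill-modelled concentration-response of ATP-based luminescence, normalized between DMSO-only and 100 uM tamoxifen controls. Cells were exposed in complete culture medium for 40 hr at 37 °C before detection.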
Assay [9] in a line: Cell Viability - HepG2 (AID 433; calls by dose curve;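 note: potency is the fitted concentration of half-maximal effect; potency for ATP loss meaning cytotoxicity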). To be noted: qHTS. The essentials:
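Cytotoxicity read as ATP loss (CellTiter-Glo luminescence) after 40 hr compound exposure of HepG2, 1500 cells/well, 37 °C. AC50 by Hill equation; 0% set by DMSO, 100% inhibition by 100 uM tamoxifen.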

The nature of assay [10]: Cell Viability - SK-N-SH (AID 435; calls by dose curve; note: potency is the fitted concentration of half-maximal effect). To be noted: SK-N-SH neuroblastoma cell viability qHTS. Summed up:
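qHTS cytotoxicity: CellTiter-Glo ATP luminescence after 40 h compound exposure of human neuroblastoma SK-N-SH cells at 37 °C. AC50 derived by Hill-equation fitting, with DMSO as basal and 100 uM tamoxifen as full inhibition.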

Chain of Cytochrome P450 1A2 (Homo sapiens) (P05177 whole entry, looked up): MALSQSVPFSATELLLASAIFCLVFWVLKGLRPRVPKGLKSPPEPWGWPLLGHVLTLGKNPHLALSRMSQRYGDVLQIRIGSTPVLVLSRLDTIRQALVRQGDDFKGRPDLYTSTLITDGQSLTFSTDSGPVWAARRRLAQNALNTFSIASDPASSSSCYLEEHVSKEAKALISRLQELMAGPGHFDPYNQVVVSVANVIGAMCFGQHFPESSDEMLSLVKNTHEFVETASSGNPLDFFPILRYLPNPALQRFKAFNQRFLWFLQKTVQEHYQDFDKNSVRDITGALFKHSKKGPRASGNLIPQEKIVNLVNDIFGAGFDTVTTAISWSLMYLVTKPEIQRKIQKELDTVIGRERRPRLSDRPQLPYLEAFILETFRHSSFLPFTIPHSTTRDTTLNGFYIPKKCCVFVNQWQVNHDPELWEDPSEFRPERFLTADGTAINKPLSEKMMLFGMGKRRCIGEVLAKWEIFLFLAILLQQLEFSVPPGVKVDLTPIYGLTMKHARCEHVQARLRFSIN
Chain of Lysosomal acid glucosylceramidase (Homo sapiens) (P04062 whole entry, looked up): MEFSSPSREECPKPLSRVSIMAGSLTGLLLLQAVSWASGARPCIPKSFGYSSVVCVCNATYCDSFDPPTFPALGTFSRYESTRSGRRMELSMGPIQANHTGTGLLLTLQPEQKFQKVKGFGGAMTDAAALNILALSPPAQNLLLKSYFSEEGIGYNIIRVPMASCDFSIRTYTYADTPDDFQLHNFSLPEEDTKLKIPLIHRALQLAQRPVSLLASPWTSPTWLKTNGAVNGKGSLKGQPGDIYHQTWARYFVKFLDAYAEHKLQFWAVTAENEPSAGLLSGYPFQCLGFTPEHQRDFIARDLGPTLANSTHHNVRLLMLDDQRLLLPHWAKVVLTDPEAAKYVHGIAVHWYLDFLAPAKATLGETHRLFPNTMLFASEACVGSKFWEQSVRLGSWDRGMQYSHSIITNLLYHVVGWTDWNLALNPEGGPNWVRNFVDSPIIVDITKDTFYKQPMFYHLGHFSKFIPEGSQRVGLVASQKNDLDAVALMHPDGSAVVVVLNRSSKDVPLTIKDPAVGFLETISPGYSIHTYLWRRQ

With `CN(C)CCC=C1c2ccccc2C=Cc2ccccc21`, the Potency in assay [1] was > 11.4 µM (inactive); in assay [2] it was “inactive and 12.6 µM (active)”. Also, in assay [3] (at 7.69 µM (top of the series)), the activity change, negative = inhibition was -78.7% (active). Moreover, in assay [4], the result was inactive.
Turning to `Cn1c(=O)c2[nH]cnc2n(C)c1=O`, the result in assay [5] and in assay [4] was inactive. Moreover, the Potency result in assay [2] is “inactive”. Also, the Potency in [6], in assay [7], in [8], in [9] and in assay [10] was > 92 µM (inactive) in each case. For the same compound, the activity change, negative = inhibition in [3] (at 17.2 µM (top of the series)) is -8.18% (inactive) and -8.96% (inactive) and 7.57% (inactive); in assay [3] (at 38 µM (top of the series)) it was 8.38% (inactive).
Consider `NS(=O)(=O)c1cc2c(cc1Cl)NCNS2(=O)=O`, for which the result in assay [5] and in [4] was inactive. Moreover, the Potency in assay [6], in assay [7], in assay [8], in [9] and in assay [10] was > 92 µM (inactive) in each case. Also, the activity change, negative = inhibition in [3] (at 17.2 µM (top of the series)) is 3.92% (inactive) and 9.7% (inactive); in assay [3] (at 38 µM (top of the series)) it was 0.292% (inactive).
On to `CC(COc1ccccc1)N(CCCl)Cc1ccccc1` (stereo unspecified), for which the outcome in assay [5] and in [4] was inactive. Also, the values for the Potency in assay [6] and in assay [9] were > 92 µM (inactive) and 38.6 µM (active), respectively.
For `CC[N+](CC)(CC)CCOc1cccc(OCC[N+](CC)(CC)CC)c1OCC[N+](CC)(CC)CC`, the outcome in assay [5] and in assay [4] was inactive. In assay [2], the Potency result was “inactive”. Also, the activity change, negative = inhibition was -15.9% (inactive) in [3] (at 17.2 µM (top of the series)) and -22% (inactive) in assay [3] (at 38 µM (top of the series)).
For `NCCS(=O)(=O)O`, the outcome in [5] and in [4] was inactive. Further, the Potency in assay [6], in assay [7], in [8], in [9] and in [10] was > 92 µM (inactive) each time. Also, the activity change, negative = inhibition in [3] (at 38 µM (top of the series)) is 3.83% (inactive).
`CN1CCN(CCCN2c3ccccc3Sc3ccc(Cl)cc32)CC1`: the result in assay [5] and in assay [4] was inactive. Also, in [2], the Potency is 1 µM (active) and 2.51 µM (active). In assay [3] (at 17.2 µM (top of the series)), the activity change, negative = inhibition is -28.9% (inactive).
With `CS(=O)(=O)Nc1ccc([N+](=O)[O-])cc1Oc1ccccc1`, the result in assay [5] and in [4] was inactive. Moreover, the Potency in assay [2] was 15.8 µM (active) and 12.6 µM (active). Moreover, the activity change, negative = inhibition in assay [3] (at 17.2 µM (top of the series)) is -5.4% (inactive) and -1.94% (inactive).
As for `NC(=O)OCC(COC(N)=O)c1ccccc1`, the result in assay [5] and in assay [4] was inactive. For the same compound, the Potency result in assay [2] is “inactive”. Further, the activity change, negative = inhibition in assay [3] (at 17.2 µM (top of the series)) is 3.58% (inactive); in assay [3] (at 38 µM (top of the series)) it was 8.56% (inactive).
With `Cn1ccc2cc3c(cc21)CCN3C(=O)Nc1cccnc1`, the outcome in assay [5] and in assay [4] was inactive. The Potency in assay [2] was 25.1 nM (active) and 3.98 nM (active). For the same compound, the activity change, negative = inhibition in assay [3] (at 38 µM (top of the series)) was -1.4% (inactive).
Turning to `Cc1cc(C(C)(C)C)c(O)c(C)c1CC1=NCCN1`, the result in assay [5] and in assay [4] was inactive. Moreover, in [2], the Potency result was “inactive”.
Consider `COc1ccc(CCN(C)CCCC(C#N)(c2ccc(OC)c(OC)c2)C(C)C)cc1OC` (stereo unspecified), for which the result in assay [5] and in assay [4] was inactive. The Potency in assay [6], in assay [8] and in assay [10] was > 92 µM (inactive) in each case.
Turning to `O=c1c(-c2ccc(O)cc2)coc2cc(O)cc(O)c12`, the outcome in [5] and in assay [4] was inactive. Further, the Potency in assay [2] was 10 µM (active) and 5.01 µM (active); in assay [6], > 92 µM (inactive); in assay [8], > 92 µM (inactive); in assay [9], > 92 µM (inactive). Besides, the activity change, negative = inhibition in [3] (at 38 µM (top of the series)) is -8.04% (inactive).
`N[C@@H](Cc1c[nH]c2ccc(O)cc12)C(=O)O`: the outcome in assay [5] and in assay [4] was inactive. Moreover, the Potency result in assay [2] was “inactive”. In addition, the Potency in [6], in [8] and in [9] was > 92 µM (inactive) in each case. Moreover, the activity change, negative = inhibition in assay [3] (at 38 µM (top of the series)) was -5.52% (inactive).
`COc1ccc2[nH]cc(CCNC(C)=O)c2c1`: the result in [5] and in [4] was inactive. In addition, the Potency in assay [6], in assay [7], in assay [8], in assay [9] and in [10] was > 92 µM (inactive) each time. In addition, the activity change, negative = inhibition in [3] (at 17.2 µM (top of the series)) is -17.4% (inactive); in [3] (at 38 µM (top of the series)) it was 14.9% (inactive).
Regarding `Cc1cc(C(C)(C)C)cc(C)c1CC1=NCCN1`, the result in assay [5] and in assay [4] was inactive. For the same compound, the Potency entry in assay [2] was “inactive”.
As for `NCCCCCC(=O)O`, the outcome in assay [5] and in [4] was inactive. Further, the Potency entry in assay [2] is “inactive”. Also, the activity change, negative = inhibition in assay [3] (at 17.2 µM (top of the series)) is -9.25% (inactive); in [3] (at 38 µM (top of the series)), 21.3% (inactive).
In the case of `CC(C)C(=O)Nc1ccc([N+](=O)[O-])c(C(F)(F)F)c1`, the outcome in [5] and in assay [4] was inactive. Besides, the Potency is 2 µM (active) and 316 nM (active) in assay [2]; > 92 µM (inactive) in assay [7]; 53.5 µM (inactive) in assay [8]; > 92 µM (inactive) in assay [9]. The activity change, negative = inhibition in assay [3] (at 17.2 µM (top of the series)) was -0.457% (inactive); in assay [3] (at 38 µM (top of the series)) it was 9.16% (inactive).
On to `Cc1ccc(C(=O)Nc2ccc(S(=O)(=O)O)c3cc(S(=O)(=O)O)cc(S(=O)(=O)O)c23)cc1NC(=O)c1cccc(NC(=O)Nc2cccc(C(=O)Nc3cc(C(=O)Nc4ccc(S(=O)(=O)O)c5cc(S(=O)(=O)O)cc(S(=O)(=O)O)c45)ccc3C)c2)c1`, for which the outcome in [5] was inactive. Further, in assay [3] (at 38 µM (top of the series)), the activity change, negative = inhibition is -19.8% (inactive).
Consider `O=c1[nH]cc(F)c(=O)[nH]1`, for which the outcome in assay [5] and in [4] was inactive. Further, the Potency result in assay [2] is “inactive”. The Potency in [6] was > 92 µM (inactive); in [7] it was > 92 µM (inactive); in [8], > 92 µM (inactive); in assay [9] it was > 92 µM (inactive); in assay [10], 9.55 µM (inactive). In addition, in assay [3] (at 38 µM (top of the series)), the activity change, negative = inhibition is 18.8% (inactive).
For the compound `CC[C@@]1(O)C(=O)OCc2c1cc1n(c2=O)Cc2cc3c(CN(C)C)c(O)ccc3nc2-1`, the Potency in [1] is > 11.4 µM (inactive). Moreover, in assay [2], the activity change, negative = inhibition was -17.9% [at 2.29 µM] (inactive).
As for `CN1CCC(=C2c3ccccc3C=Cc3ccccc32)CC1`, the outcome in assay [5] and in [4] was inactive. Besides, in assay [2], the Potency entry is “inactive”. The activity change, negative = inhibition in assay [3] (at 17.2 µM (top of the series)) was -67.8% (active).
